Data from PubChem BioAssay.
Activity calls are given as the source filed them.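 How the source made its calls, unless noted: active means inhibition above 20% together with a positive visual image hit; inconclusive means visual image hit but inhibition not above 20%; inactive means no visual image hit.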

Tests used:
[1] = inhibitors of TNFa-induced NFkB p65 translocation, primary screen, imaging, HUVEC, MLSMR starter and 10KST1 sets (AID 438); conditions: HUVEC TNFa-induced p65 nuclear translocation; cell count: measured here: nuclei count (cytotoxicity indicator), at 2.08 µM; inhibition: at 2 µM, stronger effect = higher value, 0% TNFa-plus-vehicle, 100% no-TNFa wells;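 further: compound added about 3h40 before a 20 min TNFalpha stimulation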;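 on inhibition: signal is the nuclear over cytoplasmic p65 intensity ratio per well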
[2] = inhibitors of mutant huntingtin aggregation, primary screen, imaging, exon1htt(103Q)mCFP cells, high-content imaging (AID 483;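 active means visual image review flags a hit and inhibition of aggregation exceeds 20%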;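 further: compound exposure lasted 3 days before fixation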;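 on nuclei count: percent of the per-plate median nuclei count of sample wells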); conditions: exon1htt(103Q)mCFP cell line, aggregate imaging, at 2 µM; inhibition of aggregation: stronger effect = higher value; nuclei count: measured here: cell count, toxicity
[3] = inhibitors of E-selectin induction by TNFa, primary screen, imaging, HUVEC, immunofluorescence, MLSMR starter and 10KST1 sets (AID 487;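 active means visually confirmed hit in the image check and inhibition above 20%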;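 on inhibition: signal is fraction of cell area covered by stained E-selectin grains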;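 on nuclei count: 100% = median nuclei count of all wells on the same plate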); conditions: HUVEC TNFalpha-induced E-selectin immunofluorescence imaging, at 2 µM; inhibition: stronger effect = higher value; nuclei count: measured here: cell number, toxicity
[4] = biological target: Voltage-gated potassium channel subunit beta-2 (Rattus norvegicus) (UniProt P62483); test: KvBeta enzyme negative modulators, primary screen, biochemical, NADPH fluorescence (AID 622;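 active means fluorescence slope higher than the sample average by over 3 SD, cut at about -0.22 in these data, passing the limit was not always enough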;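 further: slope of raw intensity against log time taken from 70 to 1610 s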); conditions: recombinant KvBeta, 4-cyanobenzaldehyde reduction, at 10 µM, stronger effect = higher value
Chain of Voltage-gated potassium channel subunit beta-2 (Rattus norvegicus) (P62483 whole entry, looked up): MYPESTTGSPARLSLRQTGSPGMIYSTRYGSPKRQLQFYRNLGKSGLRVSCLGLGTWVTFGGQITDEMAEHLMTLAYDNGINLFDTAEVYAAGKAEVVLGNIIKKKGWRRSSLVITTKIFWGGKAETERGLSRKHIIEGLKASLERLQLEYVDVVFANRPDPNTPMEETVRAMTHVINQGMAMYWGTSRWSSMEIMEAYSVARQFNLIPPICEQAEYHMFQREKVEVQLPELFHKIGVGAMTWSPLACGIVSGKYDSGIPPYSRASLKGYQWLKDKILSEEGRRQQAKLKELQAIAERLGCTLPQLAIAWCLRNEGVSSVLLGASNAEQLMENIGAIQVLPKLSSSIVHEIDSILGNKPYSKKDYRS

[5] = biological target: Voltage-gated potassium channel subunit beta-2 (Rattus norvegicus) (UniProt P62483); test: KvBeta positive modulators, primary screen, biochemical, NADPH fluorescence (AID 623;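 active means NADPH fluorescence slope more negative than the mean of all samples by about 3 SD, 99.7% confidence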;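 further: fluorescence intensity change per second fitted from 20 to 320 s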); conditions: Recombinant KvBeta, NADPH fluorescence decrease slope, 10 min; at 10 µM; stronger effect = lower value
[6] = biological target: Alpha-2C adrenergic receptor (Homo sapiens) (UniProt P18825); test: modulators of alpha2C/GIRK thallium flux, primary screen, cell-based, HEK293 alpha2C/GIRK1/2 (AID 624;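 active means fluorescence slope after compound addition differing from the mean of all screened samples at 99.7% confidence, in either direction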;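 further: slope of fluorescence ratio to pre-addition baseline per second over 15 to 24 s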); conditions: thallium flux BTC fluorescence, at 10 µM, actives lie on both sides
Chain of Alpha-2C adrenergic receptor (Homo sapiens) (P18825 whole entry, looked up): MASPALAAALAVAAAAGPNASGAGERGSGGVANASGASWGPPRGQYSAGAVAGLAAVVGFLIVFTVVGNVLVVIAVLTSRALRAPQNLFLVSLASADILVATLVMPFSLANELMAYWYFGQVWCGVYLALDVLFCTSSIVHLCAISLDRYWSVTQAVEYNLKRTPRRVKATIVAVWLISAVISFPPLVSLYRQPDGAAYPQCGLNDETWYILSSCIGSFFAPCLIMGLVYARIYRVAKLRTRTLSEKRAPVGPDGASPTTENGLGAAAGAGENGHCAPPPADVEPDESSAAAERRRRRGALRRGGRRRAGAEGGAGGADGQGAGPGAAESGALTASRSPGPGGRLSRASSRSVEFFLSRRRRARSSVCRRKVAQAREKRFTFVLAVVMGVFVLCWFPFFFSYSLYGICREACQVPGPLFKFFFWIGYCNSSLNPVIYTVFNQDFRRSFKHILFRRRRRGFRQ

[7] = inhibitors of Sendai virus-induced IRF3 signaling, primary screen, TLR/RLR signaling modifier project, cell-based, Sendai virus stimulus, luciferase, 10K MLSCN set (AID 602276;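 active means inhibition at or above 50% at 10 µM; inactive means inhibition below 50%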;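 further: firefly luciferase from ISG56 promoter only with Renilla not read in this screen; 0% = Sendai virus plus DMSO and 100% = medium plus DMSO without virus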); conditions: HEK293 RL24 IRF3 luciferase reporter, at 10 µM, stronger effect = higher value
[8] = inhibitors of poly I:C-induced TLR3 signaling, primary screen, cell-based, poly I:C stimulus, luciferase, 10K MLSCN set (AID 602277;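 active means inhibition of the reporter signal at or above 50%; inactive means inhibition below 50%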); conditions: HEK293-TLR3 RL24 IRF3 luciferase reporter, at 10 µM, stronger effect = higher value

Row | SMILES | cell count [1] | inhibition [1] | inhibition of aggregation [2] | nuclei count [2] | inhibition [3] | nuclei count [3] | fluorescence slope [4] | NADPH fluorescence slope [5] | slope [6] | inhibition [7] | inhibition [8]
1 | CC(=O)Nc1c(O)nc(SCC(=O)Nc2nnc(CC(C)C)s2)[nH]c1=O | 780 | -3.3% (inactive) | 0% (inactive) | 114% | -41% (inactive) | 104% | -0.541 (inactive) | 1.8e-05 (inactive) | 0.00412 (inactive) | -9.44% (inactive) | -13.3% (inactive)
2 | COc1cc(C2N3CC4(C)CN2CC(C)(C3)C4)ccc1O (stereo not given) | 309 | -4.3% (inactive) | 15.8% (inactive) | 74.7% | -33.6% (inactive) | 100% | -0.345 (inactive) | -5.2e-07 (inactive) | 0.0063 (inactive) | 0.715% (inactive) | 25.8% (inactive)
3 | CCSc1ccccc1C(=O)Nc1cccc(OC)c1 | 421 | 0.8% (inactive) | -0.9% (inactive) | 112% | -1.4% (inactive) | 75% | -0.539 (inactive) | -8.4e-05 (inactive) | 0.00513 (inactive) | -8.73% (inactive) | -15.7% (inactive)
4 | O=C(Cn1nc(-c2ccc3c(c2)OCCO3)ccc1=O)Nc1ccc(N2CCOCC2)cc1 | 270 | 11.8% (inactive) | -53.9% (inactive) | 90.7% | -60.3% (inactive) | 111% | -0.429 (inactive) | -5.2e-05 (inactive) | 0.00403 (inactive) | 2.21% (inactive) | 21% (inactive)
5 | CC1=C(C(=O)NCc2ccccc2)C(c2ccccc2OCC(N)=O)NC(=O)N1 (stereo not given) | 355 | -8.1% (inactive) | 14.3% (inactive) | 96.4% | -16.7% (inactive) | 98.2% | -0.428 (inactive) | 7.3e-06 (inactive) | 0.00981 (inactive) | 6.63% (inactive) | 14.9% (inactive)
6 | Cc1cccc2sc(NC(=O)CN(C)S(=O)(=O)c3cccs3)nc12 | 601 | -25.8% (inactive) | -7% (inactive) | 114% | -1.7% (inactive) | 103% | -0.432 (inactive) | 1e-05 (inactive) | 0.00346 (inactive) | -1.84% (inactive) | -8.61% (inactive)
7 | COc1ccc(OCC(O)Cn2c(Br)nc3c2c(=O)[nH]c(=O)n3C)cc1 (stereo not given) | 221 | 2.4% (inactive) | 15.5% (inactive) | 74.9% | -39.9% (inactive) | 155% | -0.6 (inactive) | -3.5e-05 (inactive) | 0.00397 (inactive) | 35% (inactive) | 27.6% (inactive)
8 | Cc1cc(C(=O)NCCCN2CCN(C3CCCCC3)CC2)n(-c2ccccc2)n1 | 685 | -2.2% (inactive) | -2.4% (inactive) | 101% | -70.3% (inactive) | 114% | -0.588 (inactive) | -2.7e-05 (inactive) | 0.00679 (inactive) | -18.1% (inactive) | 17.8% (inactive)
9 | COCCCNC(=O)CCn1c(=O)c2ccccc2n(CC(=O)Nc2ccc(C)cc2C)c1=O | 689 | -7.3% (inactive) | -6.5% (inactive) | 102% | -48.2% (inactive) | 111% | -0.502 (inactive) | -1.8e-05 (inactive) | 0.00709 (inactive) | 8.73% (inactive) | 19% (inactive)
10 | COc1ccc(OC)c(NC(=O)CS(=O)(=O)Cc2nc(-c3ccccc3C)oc2C)c1 | 676 | 1.1% (inactive) | -17.4% (inactive) | 97.7% | -17.6% (inactive) | 110% | -0.587 (inactive) | -1.4e-06 (inactive) | 0.00717 (inactive) | 7.59% (inactive) | 31.4% (inactive)
11 | CCOC(=O)c1c(NC(=O)c2ccn(CC)n2)sc2c1CCCC2 | 680 | -10.9% (inactive) | -3.6% (inactive) | 97.6% | -71.6% (inactive) | 114% | -0.123 (inactive) | -1.5e-06 (inactive) | 0.00291 (inactive) | 3.28% (inactive) | -1.94% (inactive)
12 | O=C1c2ccccc2C(Nc2cccnc2)N1Cc1ccccc1Cl (stereo not given) | 674 | -14.6% (inactive) | -13.6% (inactive) | 105% | -37.8% (inactive) | 109% | -0.422 (inactive) | -4.2e-05 (inactive) | 0.00424 (inactive) | 3.6% (inactive) | 18.3% (inactive)
13 | O=C(OCCCCN1C(=O)c2ccccc2C1=O)c1n[nH]c2ccccc12 | 698 | 8.6% (inactive) | 12.4% (inactive) | 97% | -164% (inactive) | 155% | -0.543 (inactive) | -5.2e-05 (inactive) | 0.00475 (inactive) | 9.32% (inactive) | -4.95% (inactive)
14 | CC(Sc1nc(-c2ccccc2)cc(C(F)(F)F)n1)C(=O)N1CCCC1 (stereo not given) | 698 | -1.1% (inactive) | -38.4% (inactive) | 118% | -83% (inactive) | 133% | -0.506 (inactive) | 3.3e-05 (inactive) | 0.00611 (inactive) | 5.88% (inactive) | 16.9% (inactive)
15 | COC(=O)c1ccc(-c2nn(C)c(=O)c3ccccc23)cc1 | 493 | -5.5% (inactive) | -11.1% (inactive) | 76.7% | -13.3% (inactive) | 97.9% | -0.55 (inactive) | -3e-05 (inactive) | 0.00686 (inactive) | 8.98% (inactive) | 29.2% (inactive)
16 | COC(=O)c1ccccc1NC(=O)CSc1nc2c(c(=O)n(C)c(=O)n2C)n1C | 470 | 1% (inactive) | -5.1% (inactive) | 95.9% | 9.9% (inactive) | 119% | -0.382 (inactive) | 2e-05 (inactive) | 0.00766 (inactive) | -17.1% (inactive) | -34.2% (inactive)
17 | CC(=O)C1=C(C)Nc2ncnn2C1c1cccc(OCc2ccccc2)c1 (stereo not given) | 610 | 0% (inactive) | 2.1% (inactive) | 103% | -51.7% (inactive) | 122% | -0.559 (inactive) | 4.9e-06 (inactive) | 0.0069 (inactive) | 11.8% (inactive) | 29% (inactive)
18 | COCCn1c(C)cc(C(=O)CSc2nc3ccccc3c(=O)[nH]2)c1C | 287 | -9.5% (inactive) | -2.6% (inactive) | 95.3% | -22.3% (inactive) | 114% | -0.595 (inactive) | -3.8e-05 (inactive) | 0.00437 (inactive) | -28% (inactive) | -89.1% (inactive)
19 | CCOC(=O)c1cc(NC(=O)SCC(=O)O)c(C)nc1C | 762 | 5.1% (inactive) | -19.7% (inactive) | 111% | -99.8% (inactive) | 128% | -0.484 (inactive) | -3.2e-05 (inactive) | 0.0071 (inactive) | 7.76% (inactive) | 9.57% (inactive)
20 | O=c1[nH]c(=O)n(C2CCCCCC2)c(O)c1C=NCc1ccc(F)cc1 | 666 | 5% (inactive) | 0.1% (inactive) | 109% | 3% (inactive) | 110% | -0.321 (inactive) | 3.1e-05 (inactive) | 0.00576 (inactive) | 14.6% (inactive) | 26.9% (inactive)
21 | CCOc1ccc(NCc2nnc(SCC(=O)Nc3cc(C)on3)n2-c2ccccc2OC)cc1 | 325 | -9.3% (inactive) | -6.4% (inactive) | 101% | 41.6% (inactive) | 107% | -0.452 (inactive) | -2.8e-05 (inactive) | 0.00835 (inactive) | 20.4% (inactive) | 30.4% (inactive)
22 | COc1ccc(OC)c(C(=O)COC(=O)c2cc(C)oc2C)c1 | 747 | -9.6% (inactive) | 38.1% (inactive) | 103% | -2.3% (inactive) | 114% | -0.361 (inactive) | 2.4e-05 (inactive) | 0.00558 (inactive) | 6.43% (inactive) | -0.082% (inactive)
23 | Cc1cccc(-n2ncc3c(NCCCn4ccnc4)ncnc32)c1 | 604 | 1.3% (inactive) | 30.9% (inactive) | 99.7% | -29.8% (inactive) | 119% | -0.45 (inactive) | -4.7e-05 (inactive) | 0.00546 (inactive) | -63.1% (inactive) | -121% (inactive)
24 | COC(=O)c1c(-c2cccs2)csc1NC(=O)CN1CCOCC1 | 345 | 6% (inactive) | -6.9% (inactive) | 106% | -22.6% (inactive) | 119% | -0.519 (inactive) | -5.2e-05 (inactive) | 0.00516 (inactive) | 16.1% (inactive) | 3.26% (inactive)
25 | CCOc1cccc(C(=O)N(Cc2ccco2)C2CCS(=O)(=O)C2)c1 (stereo not given) | 609 | 9.6% (inactive) | 2.4% (inactive) | 107% | -9.8% (inactive) | 110% | -0.342 (inactive) | -6.1e-05 (inactive) | 0.00467 (inactive) | 11.5% (inactive) | 13.7% (inactive)
